# Experimental data as given in PubChem BioAssay (NCI).
# About 83,000 compounds went through this panel and 20% of them were active in at least one assay; those are over-represented in the sample as a whole.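 In brief: 96-well plates, 48 h treatment, single concentration, percent growth endpoint.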 The source made the active and inactive calls.
# System: KM12 colon
# Test: NCI-60 one-dose screen, 48 h (100 = growth as untreated, 0 = no growth, -100 = all killed)
# Settings: 10 µM
# Procedure: Growth inhibition of the KM12 human tumor cell line is measured as a screen for anti-cancer activity. Cells are grown in 96 well plates and exposed to the test compound for 48 hours. Compounds are tested at a single concentration, which is 10^-5 M for most compounds. The reported endpoint is percent growth (GI% or GIPRCNT), where numbers from 0 - 100% represent growth inhibition, and numbers from -100% - 0 represent cell death. For example, a value of 40 represents 60% growth inhibition. A value of 0 means no net growth occurred over the course of the experiment. A value of -40 indicates 40% of cells at the beginning of the experiment died by the end of the experiment. A value of -100 means all cells are dead at the end of the experiment.
# NCI-60 Human Tumor Cell Lines Screen was performed using the standard one-dose NCI protocol, which is described in more detail at https://dtp.cancer.gov/discovery_development/nci-60/default.htm.
# Compounds with GIPRCNT values below 10 were considered active. Activity score was based on GIPRCNT using the following formula: […]
# Score is 0 for GIPRCNT values of 100 or above, 50 for GIPRCNT values of 0, and 100 for GIPRCNT values of -100.
row,Structure (SMILES),growth
1,Cn1cc(-c2nc(N)nnc2-c2c[nH]c3ccccc23)c2cc(Br)cnc21,13.1% (inactive)
2,C#C[C@]1(O)CC[C@H]2[C@@H]3CC=C4c5sc(Nc6ccc(C(F)(F)F)cn6)nc5CC[C@]4(C)[C@H]3CC[C@@]21C,-16.5% (active)
3,COc1ccc(C2c3sc4ccc(C)cc4c3Oc3nc(N)nc(N)c32)cc1 (stereo not given),70.9% (inactive)
4,CC(C)(C)c1cc(/C=C2\S/C(=N/c3ncn[nH]3)NC2=O)cc(C(C)(C)C)c1O,20.2% (inactive)
5,O=C(CSc1nc2ccccc2c(=O)n1-c1ccc(Cl)cc1)Nc1ccc(-c2nc3ccc([N+](=O)[O-])cc3[nH]2)cc1,43% (inactive)
6,C#CCOc1cc(N(CC)CC)ccc1C(C(=O)NC(C)(C)C)N(C(=O)C1CCc2cc(F)ccc2O1)c1ccc(F)cc1F (stereo not given),25% (inactive)
7,Cc1cc(N=C2NC(=O)/C(=C/c3cc(C(C)(C)C)c(O)c(C(C)(C)C)c3)S2)n[nH]1,17.1% (inactive)
8,CCOc1ccc(/C=N/NC(=O)Cn2nc(Cc3ccc(OC)cc3)c3onc(C)c3c2=O)cc1,47.9% (inactive)
9,CCOC(=O)C1=C(N)N(c2ccc(C)cc2)C2=C(C(=O)CC(C)(C)C2)C1c1ccccc1Br (stereo not given),83.8% (inactive)
10,Cc1cc(N=C2NC(=O)S/C2=C\c2ccc(F)cc2)n[nH]1,28.2% (inactive)
11,Cc1ccc2c(c1)C(=O)/C(=C/c1c[nH]c3ccccc13)S2,35.1% (inactive)
12,CC1(C)CC[C@]2(C(=O)O)CC[C@]3(C)C(=CCC4[C@@]5(C)C[C@@H](O)[C@@H]6OC(c7cccc(F)c7)OC[C@@]6(C)C5CC[C@]43C)C2C1 (stereo not given in full),21.3% (inactive)
13,Cc1ccc(-c2nc(C#N)c(S(=O)(=O)N3CCN(S(C)(=O)=O)CC3)o2)cc1,92.5% (inactive)
14,O=C(c1ccc(F)cc1)C(c1c[nH]c2ccccc12)c1c[nH]c2ccccc12,70.3% (inactive)
15,Cc1ccc2sc3c(c2c1)Oc1nc[nH]c(=O)c1C3c1cccc(F)c1 (stereo not given),100% (inactive)
16,O=[N+]([O-])c1cccc(-c2nnc3c(/C=C/c4ccccc4O)nc4ccccc4n23)c1,37.5% (inactive)
17,COc1cccc(C(=O)CSc2nc(-c3ccc(OCc4ccccc4)c(OC)c3)c(C#N)c(=O)[nH]2)c1,104% (inactive)
18,COc1ccc(NCc2cn(-c3ccc(C(=O)O)cc3)nc2-c2ccc(F)cc2)cc1C(F)(F)F,24.1% (inactive)
19,C#C[C@]1(O)CC[C@H]2[C@@H]3CC=C4c5sc(Nc6ccc(N(C)C)cc6)nc5CC[C@]4(C)[C@H]3CC[C@@]21C,2.83% (active)
20,O=C(c1ccccc1)c1ccc2nc(-c3ccccc3Br)[nH]c2c1,-44.2% (active)

row,Structure (SMILES),growth
1,Cc1ccc(S(=O)(=O)N2CCN(S(=O)(=O)c3oc(-c4ccccc4)nc3C#N)CC2)cc1,82.5% (inactive)
2,O=C(CSc1nc2ccccc2c(=O)n1-c1ccc(Cl)cc1)Nc1ccc(-c2nc3ccccc3[nH]2)cc1,17% (inactive)
3,O=C(CN1CCN(c2ncnc3c2cnn3-c2ccccc2)CC1)Nc1ccc(Br)cc1,57.5% (inactive)
4,Nc1nnc(-c2c[nH]c3ncc(Br)cc23)c(-c2c[nH]c3ccc(Br)cc23)n1,37.5% (inactive)
5,O=C(CN1CCN(c2ncnc3c2cnn3-c2ccccc2)CC1)Nc1ccc(Cl)cc1,53.1% (inactive)
6,O=C(Nc1ccc(OCc2ccc(F)cc2)cc1)Nc1ccc(Cl)c(C(F)(F)F)c1,11.1% (inactive)
7,COc1cc(-c2nc3ccc(C)cc3[nH]2)ccc1OCc1nnc(-c2ccccc2Br)o1,65.9% (inactive)
8,COc1cc(Nc2nc(O)c(/C=C3\C=Nc4ccccc43)s2)cc(OC)c1OC,-72.4% (active)
9,CCOC(=O)c1ccc(NC(=O)CSC(CC(=O)c2sc(Nc3ccccn3)nc2C)c2ccccc2F)cc1 (stereo not given),-50.8% (active)
10,COc1ccc(C2OC[C@@]3(C)C4CC[C@]5(C)C(CC=C6C7CC(C)(C)CC[C@]7(C(=O)O)CC[C@]65C)[C@@]4(C)C[C@@H](O)[C@@H]3O2)cc1 (stereo not given in full),54.4% (inactive)
11,C#C[C@]1(O)CC[C@H]2[C@@H]3CC=C4c5sc(Nc6cc(C)cc(C)n6)nc5CC[C@]4(C)[C@H]3CC[C@@]21C,-16.7% (active)
12,COc1cc(C2CC(c3ccc(Oc4ccc(Cl)cc4)cc3)=NN2c2nc(-c3ccc(Cl)cc3)c(C#N)c(N3CCOCC3)n2)cc(OC)c1OC (stereo not given),101% (inactive)
13,COc1ccccc1-n1cc(C#N)c(N)c1C(=O)c1ccc(Cl)cc1Cl,22.9% (inactive)
14,COc1cc(C2CC(c3ccccc3)=Nc3c(N)nc(N)nc3N2)ccc1Oc1nc(NCCO)nc(N2CCOCC2)n1 (stereo not given),102% (inactive)
15,COc1cc2oc(-c3cccc(C(=O)Nc4ccc(Cl)cc4)c3)cc(=O)c2c(OCCNC(=O)[C@@H](N)CO)c1OC,35.2% (inactive)
16,Fc1ccc(-c2csc(Nc3cccc(Nc4nc(-c5ccc(F)cc5)cs4)c3)n2)cc1,37.6% (inactive)
17,O=C1NC2C=CC=CC2/C1=C1/SC(=S)N(C2CC(=O)N(c3ccc(Br)cc3)C2=O)C1=O (stereo not given),81.4% (inactive)
18,CC1[C@H]2[C@H](C[C@H]3[C@@H]4CC=C5c6sc(Nc7cccc(Cl)n7)nc6CC[C@]5(C)[C@H]4CC[C@@]32C)O[C@]12CC[C@@H](C)CO2 (stereo not given in full),84.9% (inactive)
19,COC(=O)CNC(=O)COc1c(OC)c(OC)cc2oc(-c3cccc(C(=O)Nc4ccc(Cl)cc4)c3)cc(=O)c12,41.5% (inactive)
20,COc1ccc(-n2c(SCC(=O)NNS(=O)(=O)c3ccccc3)nc3ccc(Cl)cc3c2=O)cc1,102% (inactive)
